Source: PubChem
An excerpt weighted towards active compounds, which were near 0.99% of everything screened.
Prostate diff: promotes differentiation of LNCaP prostate cells; side scatter shift, % at 10 µM; 24,000 compounds, 0.56% hits; flow cytometry side scatter, 4 d;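 active = side scatter shift above 30%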;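 also: androgen-responsive LNCaP prostate cancer cells in charcoal-stripped serum medium; percent of cells past a gate set so DMSO wells show 10% shift; higher shift means more granular cells and more differentiation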
QS inhibitor: S. aureus quorum sensing inhibition; S. aureus RN6390 RNAIII-GFP reporter, AIP-induced, flow cytometry 3 h; inhibition, % at 2 µM; 24,000 compounds, 0.3% hits; AID 527;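 active = share of bacteria positive for the green fluorescent reporter and its mean brightness both inhibited by 50% or more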;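 also: 0% = AIP-stimulated control and 100% = unstimulated bacteria without AIP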
Proteasome disasm: blocks ATP-dependent breakdown of the yeast 26S proteasome; 24,000 compounds, 0.2% hits; AID 751; inhibition of disassembly, % (concentration not given with the values); anti-FLAG beads, GFP-proteasome disassembly, flow cytometry;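 active = inhibition of disassembly above about 33%, limit read from the data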;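 also: plate controls were ATP control with full disassembly for no effect and ATP-gamma-S intact proteasomes for full effect; higher percent means more bead fluorescence retained so stronger block of disassembly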
Active calls of the source: *.

Cn1nc(-c2ccc(Cl)cc2)c2cc(C(=O)NCCN3CCOCC3)sc21 was read as Prostate diff 9, QS inhibitor 2 and Proteasome disasm 1.
Screening Cc1ccc(NC(=O)N2CCCN(Cc3ccc(F)cc3)C2)cc1C returned Prostate diff 39*, QS inhibitor -2 and Proteasome disasm -1.
Screening CCCCS(=O)(=O)NC1=NCN(C2CCN(Cc3ccccc3)CC2)CN1 returned Prostate diff 6, QS inhibitor -2 and Proteasome disasm 1.
`COc1ccc(-n2cc(-c3ccccc3)c3c(N4CCN(CCO)CC4)ncnc32)cc1` gave Prostate diff 44*, QS inhibitor 1 and Proteasome disasm 1.
For Cn1cnc2c(sc3nc(N4CCOCC4)c4c(c32)CC(C)(C)OC4)c1=O the results were Prostate diff 9, QS inhibitor 5 and Proteasome disasm 1.
`CCc1oc2ccccc2c1C(=O)c1cc(Br)c(O)c(Br)c1` gave Prostate diff 3, QS inhibitor 52* and Proteasome disasm 0.
Screening CCNC(=O)c1cc2c(=O)n3cccc(C)c3nc2n1C returned Prostate diff 10, QS inhibitor -3 and Proteasome disasm -1.
For CCn1c(CCC(=O)Nc2nc3c(s2)CCCC3)nc2cc(S(=O)(=O)N(C)C)ccc21 the results were Prostate diff 10, QS inhibitor -3 and Proteasome disasm 27.
For CCC(=O)O[C@@H]1CC(=O)O[C@H](C)CC=CC=C[C@@H](O)[C@H](C)C[C@H](CC=O)[C@H](O[C@H]2O[C@H](C)[C@@H](O[C@H]3C[C@@](C)(O)[C@@H](OC(=O)CC)[C@H](C)O3)[C@H](N(C)C)[C@H]2O)[C@H]1OC the results were Prostate diff 9, QS inhibitor 51* and Proteasome disasm 0.
For O=S(=O)(c1ccc2oc(-c3ccncc3)nc2c1)c1ccc2oc(-c3ccncc3)nc2c1 the results were Prostate diff 11, QS inhibitor 0 and Proteasome disasm 1.
CCCC(=O)Nc1cc(C)c2c(=O)oc3ccccc3c2n1 was read as Prostate diff 7, QS inhibitor 1 and Proteasome disasm 5.
`CCC(C)NC(=O)c1cn(C)c(=O)c2cc(OC)c(OC)cc12` (stereo unspecified) gave Prostate diff 37*, QS inhibitor 0 and Proteasome disasm -2.
COc1ccc(OC)c2[nH]c(=O)c(CCNC(=O)CC(C)C)cc12 was read as Prostate diff 11, QS inhibitor -1 and Proteasome disasm -1.
Screening CC(C(=O)c1ccccc1)n1cnc2ccccc2c1=O (stereo unspecified) returned Prostate diff 9, QS inhibitor -2 and Proteasome disasm 0.
For c1csc(CCNc2ncnc3sc4c(c23)CCC4)c1 the results were Prostate diff 14, QS inhibitor 67* and Proteasome disasm -1.
For CCCCC(=O)Nc1ccc(NC(=O)C2CC2)nc1 the results were Prostate diff 3, QS inhibitor -2 and Proteasome disasm 1.
Screening Cc1ccc(S(=O)(=O)NCCCOC(=O)Nc2ccncc2)cc1 returned Prostate diff 9, QS inhibitor 12 and Proteasome disasm 0.
`Cc1ccc(C)c(Cn2c(=O)c3c(nc4n3CCN4Cc3ccco3)n(C)c2=O)c1` gave Prostate diff 7, QS inhibitor 9 and Proteasome disasm 2.
For O=C(NCc1ccccc1)c1cnc2n(c1=O)CCS2 the results were Prostate diff 10, QS inhibitor -3 and Proteasome disasm 1.
`C=CCn1c(COc2ccc(Cl)cc2)nnc1SCC(=O)N1CC(=O)Nc2ccccc21` gave Prostate diff 13, QS inhibitor 20 and Proteasome disasm 0.
Screening CCn1c(=O)cc(OCC(=O)Nc2ccccc2C#N)c2ccccc21 returned Prostate diff 10, QS inhibitor 6 and Proteasome disasm 1.
`CC1(C)S[C@@H]2[C@H](NC(=O)[C@H](N)c3ccccc3)C(=O)N2[C@H]1C(=O)O` gave Prostate diff 0, QS inhibitor 50* and Proteasome disasm 0.
`CCOc1cc(C2NC(=O)N(C)C(C)=C2C(=O)OC)cc(Br)c1O` (stereo unspecified) gave Prostate diff 10, QS inhibitor -2 and Proteasome disasm 16.
CCOC(=O)c1c(COc2ccccc2)oc2ccc(O)cc12 was read as QS inhibitor 5.
`O=C(Nc1nc2c(s1)CCc1ccccc1-2)c1cccs1` gave Prostate diff 2, QS inhibitor 79* and Proteasome disasm 1.
For O=C(Cn1c(=O)oc2cc(S(=O)(=O)N3CCCCCC3)ccc21)NC1CCCCCCC1 the results were Prostate diff 24, QS inhibitor -5 and Proteasome disasm 0.
`Cn1c2ccccc2c(=O)n2c(=O)c3ccccc3cc12` gave Prostate diff 2, QS inhibitor -3 and Proteasome disasm 1.
O=C(NCCCc1ccccc1)c1cnc2n(c1=O)CCS2 was read as Prostate diff 6, QS inhibitor 56* and Proteasome disasm 0.
Screening CCOC(=O)c1sc(NC(=O)CCn2nnc3ccccc32)c(C(=O)OCC)c1C returned Prostate diff 20, QS inhibitor 28 and Proteasome disasm 1.
